# Assay results from PubChem BioAssay (EPA / NIEHS).
# Inconclusive results are not listed. Calls of active or inactive are those of the source. Rule for the calls, unless noted: active = hit-call score of the fitted dose curve at least 0.9, where 1 is the maximum; inconclusive = response in the unintended direction; inactive = score below 0.9.
# Legend:
# [1] = molecular target: Cellular tumor antigen p53 (Homo sapiens) (UniProt P04637); assay: TOX21_p53_BLA_p2_ratio: Tox21 HCT-116 p53 Agonism Beta-lactamase Assay, Ratio, Phase 2 (AID 2283592)
# Sequence of Cellular tumor antigen p53 (Homo sapiens) (P04637 whole entry, looked up): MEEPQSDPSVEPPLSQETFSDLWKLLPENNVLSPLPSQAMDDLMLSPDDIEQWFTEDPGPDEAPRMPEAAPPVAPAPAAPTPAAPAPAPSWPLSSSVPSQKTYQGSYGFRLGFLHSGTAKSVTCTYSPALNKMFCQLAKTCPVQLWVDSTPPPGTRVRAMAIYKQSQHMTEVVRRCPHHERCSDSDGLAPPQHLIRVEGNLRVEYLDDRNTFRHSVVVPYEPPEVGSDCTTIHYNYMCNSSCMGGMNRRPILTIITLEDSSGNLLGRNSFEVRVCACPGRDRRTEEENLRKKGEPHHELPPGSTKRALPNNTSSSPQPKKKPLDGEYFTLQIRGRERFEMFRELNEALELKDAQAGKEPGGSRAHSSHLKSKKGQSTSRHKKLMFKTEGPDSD
# How it was run: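 HCT-116 cells with p53-responsive beta-lactamase reporter, 4000 cells/well, preincubated 5 h, then compound in DMSO (217-fold dilution) for 16 h at 37C. CCF4-AM substrate 2 h at room temperature; 460/530 nm emission ratio fitted upward versus DMSO.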
# [2] = molecular target: Cellular tumor antigen p53 (Homo sapiens) (UniProt P04637); assay: TOX21_p53_BLA_p3_ratio: Tox21 HCT-116 p53 Agonism Beta-lactamase Assay, Ratio, Phase 3 (AID 2283596)
# How it was run: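 HCT116 p53-bla cells (4000/well) given compound in DMSO (217-fold dilution) after 5 h, incubated 16 h at 37C. CCF4-AM substrate 2 h at room temperature; 460/530 nm emission ratio, gain fitted against DMSO.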
# [3] = TOX21_p53_BLA_p4_viability: Viability Assessment in the Tox21 HCT-116 p53 Agonism Beta-lactamase Assay, Phase 4 (AID 2283597);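 note: hits lower the luminescence signal meaning cytotoxicity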
# How it was run: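 HCT-116 p53-bla cells, 4000/well, dosed after 5 h attachment and incubated 16 h at 37 °C, 5% CO2. Viability from CellTiter-Glo ATP luminescence after 30 min at room temperature, taken after the beta-lactamase read; loss of signal indicates cytotoxicity.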
# [4] = molecular target: Cellular tumor antigen p53 (Homo sapiens) (UniProt P04637); assay: TOX21_p53_BLA_p5_ratio: Tox21 HCT-116 p53 Agonism Beta-lactamase Assay, Ratio, Phase 5 (AID 2283599)
# How it was run: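 Beta-lactamase reporter ratio (blue 460 nm over green 530 nm, 405 nm excitation) after 2 h CCF4-AM loading, in HCT-116 cells exposed 16 h at 37 C to compounds pinned at 217-fold dilution. Increases relative to DMSO baseline scored.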
# [5] = TOX21_p53_BLA_p5_viability: Viability Assessment in the Tox21 HCT-116 p53 Agonism Beta-lactamase Assay, Phase 5 (AID 2283600)
# How it was run: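 HCT-116 p53 beta-lactamase reporter cells, 4000/well, were exposed to compound (pin transfer, 217-fold dilution) for 16 hours at 37C. Cellular ATP was read by CellTiter-Glo luminescence after 30 min at room temperature.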
# [6] = molecular target: Cellular tumor antigen p53 (Homo sapiens) (UniProt P04637); assay: TOX21_p53_BLA_p4_ratio: Tox21 HCT-116 p53 Agonism Beta-lactamase Assay, Ratio, Phase 4 (AID 2283601)
# How it was run: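 Signal is the blue/green (460nm/530nm) ratio of cleaved versus uncleaved CCF4-AM substrate, read after 2 h substrate loading. Cells were HCT116 carrying the p53-responsive beta-lactamase reporter, dosed 16 h at 37C, 5% CO2; CellTiter-Glo measured in parallel.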
# [7] = molecular target: PGR (gene 5241) (UniProt P06401); assay: TOX21_PR_BLA_Followup_Agonist_ratio: Tox21 HEK293 Progesterone Receptor (PR) Agonism Beta-lactamase Follow-Up Assay, Ratio (AID 2283933)
# Sequence of PGR (gene 5241) (P06401 whole entry, looked up): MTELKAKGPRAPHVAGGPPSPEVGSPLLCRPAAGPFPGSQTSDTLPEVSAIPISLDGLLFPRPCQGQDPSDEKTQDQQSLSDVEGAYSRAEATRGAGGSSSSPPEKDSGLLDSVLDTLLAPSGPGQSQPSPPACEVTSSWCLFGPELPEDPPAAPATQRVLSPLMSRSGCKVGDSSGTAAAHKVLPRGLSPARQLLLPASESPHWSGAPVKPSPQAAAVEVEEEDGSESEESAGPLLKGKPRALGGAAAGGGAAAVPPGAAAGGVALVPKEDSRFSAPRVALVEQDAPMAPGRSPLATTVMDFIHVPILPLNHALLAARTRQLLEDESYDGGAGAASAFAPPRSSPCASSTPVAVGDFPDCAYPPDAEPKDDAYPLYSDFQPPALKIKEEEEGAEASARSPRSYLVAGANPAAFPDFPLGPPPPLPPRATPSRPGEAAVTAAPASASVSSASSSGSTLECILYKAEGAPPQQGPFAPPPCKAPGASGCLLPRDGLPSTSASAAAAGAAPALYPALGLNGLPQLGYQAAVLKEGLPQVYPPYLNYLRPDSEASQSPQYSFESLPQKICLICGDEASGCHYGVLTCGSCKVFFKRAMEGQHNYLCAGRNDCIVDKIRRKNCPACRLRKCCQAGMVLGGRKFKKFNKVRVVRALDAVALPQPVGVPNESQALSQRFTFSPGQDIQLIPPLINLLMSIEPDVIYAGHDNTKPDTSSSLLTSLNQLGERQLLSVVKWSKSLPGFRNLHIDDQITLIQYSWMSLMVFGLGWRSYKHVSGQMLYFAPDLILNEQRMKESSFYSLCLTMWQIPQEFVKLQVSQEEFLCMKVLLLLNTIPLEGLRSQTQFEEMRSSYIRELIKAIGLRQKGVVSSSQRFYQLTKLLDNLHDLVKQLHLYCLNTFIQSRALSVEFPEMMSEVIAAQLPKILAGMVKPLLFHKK
# How it was run: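 PR-UAS-bla HEK293T cells in medium with 2% charcoal-stripped FBS were dosed after 6 h plating and incubated 16 h at 37C. LiveBLAzer FRET substrate was added for 2 h at room temperature. Cleaved/uncleaved substrate ratio fitted against DMSO; CellTiter-Glo viability run in the same wells.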
# [8] = molecular target: PGR (gene 5241) (UniProt P06401); assay: TOX21_PR_BLA_Followup_Antagonist_ratio: Tox21 HEK293 Progesterone Receptor (PR) Antagonism Beta-lactamase Follow-Up Assay, Ratio (AID 2283934)
# How it was run: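 PR-UAS-bla HEK293T cells, 3,000/well in 2% charcoal-stripped FBS, given compound plus 1nM R5020 agonist for 16 hr at 37C. Beta-lactamase FRET substrate 2 hours, ratio cleaved/uncleaved fluorescence; viability by CellTiter-Glo in same wells.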
# [9] = TOX21_PR_BLA_Followup_Agonist_viability: Viability Assessment in the Tox21 HEK293 Progesterone Receptor (PR) Agonism Beta-lactamase Follow-Up Assay (AID 2283935);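 note: signal loss means lower viability so actives are cytotoxic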
# How it was run: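 PR-UAS-bla HEK293T cells in 2% charcoal-stripped FBS medium, plated 6 hr before compound addition, exposed 16 hr at 37C. Viability read by CellTiter-Glo ATP luminescence after 30 min at room temperature, in the same wells as the beta-lactamase readout.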
# [10] = molecular target: PGR (gene 5241) (UniProt P06401); assay: TOX21_PR_LUC_Followup_Agonist: Tox21 HEK293 Progesterone Receptor (PR) Agonism Luciferase Follow-Up Assay (AID 2283937; active = hit-call score of the fitted dose curve at least 0.9, where 1 is the maximum; inactive = score below 0.9)
# How it was run: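 HEK293-PR-A-luc cells, conditioned 5 days in 10% charcoal-stripped FBS medium, seeded 3,000/well for 5 h, then compound-treated 16 h at 37C. ONE-Glo luminescence read after 30 min at room temperature; gain of signal versus DMSO.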
# [11] = TOX21_PR_LUC_Followup_Antagonist_viability: Viability Assessment in the Tox21 HEK293 Progesterone Receptor (PR) Antagonism Luciferase Follow-Up Assay (AID 2283940)
# How it was run: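 HEK293-PR-A-luc cells kept in charcoal-stripped FBS medium were plated 5 h before compound addition, then exposed 16 h at 37C; viability read as cellular ATP by luciferase luminescence, loss of signal indicating cytotoxicity.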
# [12] = TOX21_PR_LUC_Followup_Agonist_viability: Viability Assessment in the Tox21 HEK293 Progesterone Receptor (PR) Agonism Luciferase Follow-Up Assay (AID 2283941);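 note: loss of signal means cytotoxicity so actives lower viability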
# How it was run: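 HEK293-PR-A-luc cells, kept in 10% charcoal-stripped FBS medium, were treated with compounds for 16 h at 37C. Viability read as cellular ATP by luciferase-coupled luminescence; loss of signal indicates cytotoxicity.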
# [13] = CCTE_Harrill_HTTr_Viability_MCF7: CCTE's 6-hour Cell Viability Assessment for the High-Throughput Transcriptomics (HTTr) Platform, in MCF-7 cells cultured in DMEM + 10% fetal bovine serum, Harrill Lab (AID 2284010; active = hit-call score of the fitted dose curve at least 0.9, where 1 is the maximum; inactive = score below 0.9)
# How it was run: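 MCF-7 cells in DMEM + 10% FBS, 384-well, exposed 6 h to an eight-point dilution series. Membrane integrity scored by high-content imaging of propidium iodide exclusion; bidirectional fit versus DMSO.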
# [14] = TOX21_TRB_BLA_Agonist_Followup_viability: Viability Assessment in the Tox21 Thyroid Hormone Receptor beta Agonism Beta-lactamase (BLA) Follow-Up Assay (AID 2283956)
# How it was run: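 TRb-bla HEK293T cells (GAL4-DBD/human TRb LBD) in 2% charcoal-stripped FBS medium were exposed 18 h at 37C to 11 concentrations in triplicate. CellTiter-Glo ATP luminescence was read after 30 min at room temperature, with bidirectional fitting against DMSO.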
# [15] = molecular target: Retinoic acid receptor RXR-alpha (Homo sapiens) (UniProt P19793); assay: TOX21_TR_RXR_BLA_Agonist_Followup_ratio: Tox21 Thyroid Hormone Receptor beta Retinoid X Receptor alpha (RXRa) Agonism Beta-lactamase (BLA) Follow-Up Assay, Ratio (AID 2283968)
# Sequence of Retinoic acid receptor RXR-alpha (Homo sapiens) (P19793 whole entry, looked up): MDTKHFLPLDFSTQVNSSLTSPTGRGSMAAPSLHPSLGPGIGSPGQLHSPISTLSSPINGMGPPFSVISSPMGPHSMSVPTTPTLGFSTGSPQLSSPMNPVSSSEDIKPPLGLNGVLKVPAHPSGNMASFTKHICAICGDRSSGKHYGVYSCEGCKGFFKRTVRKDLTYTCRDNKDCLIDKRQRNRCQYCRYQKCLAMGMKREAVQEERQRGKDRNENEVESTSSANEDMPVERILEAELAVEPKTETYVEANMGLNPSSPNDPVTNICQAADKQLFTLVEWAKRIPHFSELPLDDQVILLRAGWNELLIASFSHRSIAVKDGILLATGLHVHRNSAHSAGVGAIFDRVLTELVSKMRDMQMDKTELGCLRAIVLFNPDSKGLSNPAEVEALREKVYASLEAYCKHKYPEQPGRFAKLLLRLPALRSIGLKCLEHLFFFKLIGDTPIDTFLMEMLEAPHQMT
# How it was run: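 RXRa-UAS-bla HEK293T cells, 5 h attachment at 37C/5% CO2, then 11 concentrations in triplicate for 16 h; 9-cis retinoic acid positive control. FRET-B/GCCF4-AM substrate 2 h at room temperature; 460:530 nm ratio, fitted for gain versus DMSO.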
# [16] = TOX21_TR_RXR_BLA_Agonist_Followup_viability: Viability Assessment in the Tox21 Thyroid Hormone Receptor beta Retinoid X Receptor alpha (RXRa) Agonism Beta-lactamase (BLA) Follow-Up Assay (AID 2283970)
# How it was run: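 RXRa-UAS-bla HEK293T cells, 2,500/well in phenol red-free DMEM with 2% charcoal-stripped FBS, dosed for 16 h at 37C. Viability measured by CellTiter-Glo ATP luminescence; fitted bidirectionally against DMSO baseline, loss of signal indicating cytotoxicity.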
# [17] = UKN5_HCS_SBAD2_cell_viability: Viability Assessment in the University of Konstanz (UKN) Leist Lab Neurite Outgrowth Assay in human iPSC-derived immature Dorsal Root Ganglia Neurons (UKN5) (AID 2284056; active = hit-call score of the fitted dose curve at least 0.9, where 1 is the maximum; inactive = score below 0.9)
# How it was run: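 iPSC-derived immature peripheral neurons (SBAD2) seeded on Matrigel with CHIR99021, SU5402 and DAPT, dosed 1 h later for 24 h. Viability from Hoechst H-33342 and calcein-AM live staining, high-content imaging; bidirectional fit versus DMSO.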
# [18] = UKN5_HCS_SBAD2_neurite_outgrowth: University of Konstanz (UKN) Leist Lab Neurite Outgrowth Assay in human iPSC-derived immature Dorsal Root Ganglia Neurons (UKN5) (AID 2284070; active = hit-call score of the fitted dose curve at least 0.9, where 1 is the maximum; inactive = score below 0.9); settings: actives raise or lower the signal
# How it was run: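 SBAD2 iPSC-derived immature peripheral neurons on Matrigel, 100.000 cells/cm2, medium with CHIR99021 (1.5 uM), SU5402 (5 uM), DAPT (5 uM); compound added 1 h post-seeding for 24 h. Calcein-AM neurite area by high-content imaging; Hoechst H-33342 viability; bidirectional fit vs DMSO.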
# [19] = UKN2_HCS_IMR90_neural_migration: University of Konstanz (UKN) Leist Lab Neural Crest Cell Migration Assay in human induced IMR90 Pluripotent Stem Cells (UKN2) (AID 2284204; active = hit-call score of the fitted dose curve at least 0.9, where 1 is the maximum; inactive = score below 0.9); settings: actives raise or lower the signal
# How it was run: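 Migration of human IMR90-derived neural crest cells into a stopper-defined gap is imaged after 24 h chemical treatment. Activity is fitted bidirectionally relative to DMSO.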
# [20] = UKN4_HCS_LUHMES_neurite_outgrowth: University of Konstanz (UKN) Leist Lab Neurite Outgrowth Assay in human LUHMES cells (UKN4) (AID 2284206; active = hit-call score of the fitted dose curve at least 0.9, where 1 is the maximum; inactive = score below 0.9); settings: actives raise or lower the signal
# How it was run: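 Human LUHMES neuronal precursors, differentiated 2 days then replated without cAMP and GDNF, exposed to compounds for 24 h. Neurite area imaged by high-content microscopy after calcein-AM live staining; Hoechst H-33342 for viability; bidirectional fit versus DMSO.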
# [21] = UKN2_HCS_IMR90_cell_viability: Viability Assessment in the University of Konstanz (UKN) Leist Lab Neural Crest Cell Migration Assay in human induced IMR90 Pluripotent Stem Cells (UKN2) (AID 2284233; active = hit-call score of the fitted dose curve at least 0.9, where 1 is the maximum; inactive = score below 0.9;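 note: viability of neural crest cells differentiated from IMR90 iPSC measured by calcein-AM fluorescence imaging; cells exposed to compound for 24 h after a 24 h migration phase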)
# How it was run: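 Human IMR90-derived neural crest cells were allowed to migrate for 24 h into a cell-free zone, then exposed to test chemicals for 24 h. Calcein-AM and Hoechst staining with high-content imaging gave viability, analysed against DMSO baseline.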
# [22] = TOX21_p53_BLA_p3_viability: Viability Assessment in the Tox21 HCT-116 p53 Agonism Beta-lactamase Assay, Phase 3 (AID 2283593)
# How it was run: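 Cellular ATP was quantified by CellTiter-Glo luminescence, read after 30 min at room temperature. Beforehand, HCT116 cells (4000/well) received compound 5 h post-seeding, 217-fold diluted from DMSO, then incubated 16 h at 37C.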
compound,measurement,setting,value
Nc1cc(Cl)ccc1O,AC50,[1],49.9 µM (active)
same,AC50,[2],59.7 µM (active)
same,outcome,[3],inactive
same,AC50,[4],62.6 µM (active)
same,outcome,[5],inactive
same,AC50,[6],54.8 µM (active)
CNCC(=O)c1ccc(O)c(O)c1,outcome,[1],inactive
same,outcome,[2],inactive
same,outcome,[3],inactive
same,outcome,[5],inactive
Cn1c(CCCC(=O)O)nc2cc(N(CCCl)CCCl)ccc21,AC50,[1],27.1 µM (active)
same,AC50,[2],31.3 µM (active)
same,outcome,[3],inactive
same,AC50,[4],33.1 µM (active)
same,AC50,[6],32.4 µM (active)
O=[N+]([O-])c1ccc(CCl)cc1,outcome,[1],inactive
same,outcome,[2],inactive
same,outcome,[3],inactive
same,outcome,[4],inactive
same,outcome,[5],inactive
same,outcome,[6],inactive
C#C[C@]1(O)CC[C@H]2[C@@H]3CCC4=CC(=O)CCC4=C3C=C[C@@]21CC,outcome,[1],inactive
same,outcome,[2],inactive
same,outcome,[3],inactive
same,outcome,[4],inactive
same,outcome,[5],inactive
same,outcome,[6],inactive
same,AC50,[7],0.144 µM (active)
same,outcome,[8],inactive
same,outcome,[9],inactive
same,AC50,[10],0.00156 µM (active)
same,outcome,[11],inactive
same,outcome,[12],inactive
BrC(Br)Br,outcome,[1],inactive
same,outcome,[2],inactive
same,outcome,[3],inactive
same,outcome,[4],inactive
same,outcome,[5],inactive
same,outcome,[6],inactive
same,outcome,[13],inactive
N[C@@H](Cc1ccc(Oc2cc(I)c(O)c(I)c2)c(I)c1)C(=O)O,outcome,[1],inactive
same,outcome,[2],inactive
same,outcome,[3],inactive
same,outcome,[4],inactive
same,outcome,[6],inactive
same,outcome,[14],inactive
same,outcome,[15],inactive
same,outcome,[16],inactive
CNC(C)Cc1ccc2c(c1)OCO2 (configuration not stated),outcome,[1],inactive
same,outcome,[2],inactive
same,outcome,[3],inactive
same,outcome,[4],inactive
same,outcome,[17],inactive
same,outcome,[18],inactive
same,outcome,[19],inactive
same,outcome,[20],inactive
same,outcome,[21],inactive
Cc1ccc2c(c1)[C@]13CCCC[C@@H]1[C@H](C2)N(C)CC3,outcome,[1],inactive
same,outcome,[22],inactive
same,outcome,[6],inactive
Clc1cccc(N2CCNCC2)c1,outcome,[1],inactive
same,outcome,[2],inactive
same,outcome,[3],inactive
same,outcome,[4],inactive
CCSCc1ccccc1OC(=O)NC,outcome,[1],inactive
same,outcome,[22],inactive
same,outcome,[5],inactive
same,outcome,[6],inactive
Cc1ncc(CNC(=O)N(CCCl)N=O)c(N)n1,outcome,[1],inactive
same,outcome,[2],inactive
same,outcome,[4],inactive
same,outcome,[6],inactive
